# Assay outcomes as filed in PubChem.
# G9a block – G9a (human) methyltransferase inhibition; G9a H3K9 monomethylation, AlphaScreen, 2 h; Potency, µM (series often up to 102 µM), for the others: at the highest dose activity, negative = inhibition, actives largely listed as inhibitors; 350,000 tested, 8.8% active; Q96KQ7; also: potency is read from the fitted curve at half-maximal effect; % is scaled to controls: 0 for no effect and ±100 for the full control effect; nearly all actives have a fitted effect of over 75% in size
# Target sequence (Q96KQ7 913-1193 limits assumed): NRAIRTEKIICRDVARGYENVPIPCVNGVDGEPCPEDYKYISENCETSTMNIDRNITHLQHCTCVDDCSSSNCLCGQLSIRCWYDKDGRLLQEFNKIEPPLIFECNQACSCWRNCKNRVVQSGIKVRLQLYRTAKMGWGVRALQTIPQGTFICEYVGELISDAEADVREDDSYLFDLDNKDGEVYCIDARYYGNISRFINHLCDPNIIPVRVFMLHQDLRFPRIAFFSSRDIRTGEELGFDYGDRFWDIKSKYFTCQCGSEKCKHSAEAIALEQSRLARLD
#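 Quantitative HTS format: methyltransferase activity on a biotin-tagged H3K9 peptide is measured by AlphaScreen, using a rabbit anti-monomethyl-H3K9 antibody with streptavidin donor and anti-IgG acceptor beads. Final levels are 20 nM enzyme, 500 nM peptide, 20 uM SAM; 2 h RT.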
# Glioma ERSR ind – inducers of ER stress response in human glioma cells; Potency, µM, for the others: top-dose activation, actives largely listed as activators; 420,000 tested, 0.02% active; U87-MG GRP78 promoter luciferase reporter, 16 h; also: potency is read from the fitted curve at half-maximal effect; series mostly up to about 76 µM; % of control where 0% means no effect; nearly all actives have a fitted effect of over 35% in size
#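 Stably transfected U87-MG human glioma cells carrying a GRP78-based luminescent sensor were seeded at 1000 cells/well, pin-dosed with compounds and incubated 16 h. Luciferase reagent was then added, and end-point luminescence was read after 10 min at room temperature.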
# 12-LOX inh – inhibitors of human 12S-lipoxygenase ALOX12. Potency, µM (highest dose often 108 µM), without a hit: top-dose activity change, negative = inhibition, hits mostly inhibitors. P18054. AID 1671190. 580,000 tested, 1.1% active. purified 12hLO, xylenol orange hydroperoxide absorbance; also: potency is read from the fitted curve at half-maximal effect; % is scaled to controls: 0 for no effect and ±100 for the full control effect
#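 Purified human 12hLO at 150 nM in 25 mM Hepes, 0.01% Triton X-100, pH 7.0, preincubated 15 min at room temperature with compound. Reaction started with 40 uM arachidonic acid, 30 min at room temperature. Hydroperoxide measured by Fe-xylenol orange, 573/405 nm absorbance ratio.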
# VDR inhibitor – inhibitors of human vitamin D receptor; P11473; VDR-SRC2-3 peptide fluorescence polarization, 2 h; Potency, µM, for the others: max response, negative = inhibition, actives largely listed as inhibitors; 400,000 tested, 0.93% active; also: potency is read from the fitted curve at half-maximal effect; % is scaled to controls: 0 for no effect and ±100 for the full control effect
#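 Inhibition of the VDR/SRC2-3 peptide interaction is quantified by fluorescence polarization. Compounds (23 nl, pintool) incubate with the reagents for 2 hours at ambient room temperature.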
# Sfp inh – inhibitors of Bacillus subtilis Sfp phosphopantetheinyl transferase. Q9F4F7. Biochemical Sfp PPTase activity, qHTS. 310,000 tested, 3.5% active. Potency, µM, for inactives: largest response in the series, negative = inhibition, hits mostly inhibitors;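 also: the enzyme is Sfp with the accession as filed and its product quenches rhodamine fluorescence; potency is read from the fitted curve at half-maximal effect; 0% = enzyme reaction without inhibitor and -100% = no enzyme wells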
#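 With Hepes-Na pH 7.6 buffer containing 10 mM MgCl2, Sfp (15 nM) modified BHQ-2-YbbR (12.5 uM) using rhodamine-CoA (5 uM). Two reads 30 minutes apart at 525/598 nm yielded each well's rate.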
# Sfp PPTase conf – confirmation of Bacillus subtilis Sfp PPTase inhibitors; shares compounds with Sfp inh; Sfp PPTase enzymatic assay, qHTS titration; Potency, µM (doses to about 114 µM), for the others: top-dose activity change, negative = inhibition, most hits filed as inhibitors; 380 tested, 79% active;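 also: potency is read from the fitted curve at half-maximal effect; plate controls were uninhibited Sfp reaction for no effect and no enzyme control for full effect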
# Target sequence (Q9F4F7 whole entry, looked up): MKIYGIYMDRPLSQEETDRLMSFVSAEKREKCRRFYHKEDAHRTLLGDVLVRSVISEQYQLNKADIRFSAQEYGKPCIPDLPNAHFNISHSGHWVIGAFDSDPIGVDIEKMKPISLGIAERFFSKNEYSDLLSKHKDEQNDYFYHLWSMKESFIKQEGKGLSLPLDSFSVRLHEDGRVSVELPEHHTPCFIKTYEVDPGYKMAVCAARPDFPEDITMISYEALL
# Sfp gel assay – Blocks Sfp PPTase activity, gel read-out. shares compounds with Sfp inh. purified Sfp, gel-based phosphopantetheinylation read-out. Potency, µM, actives largely listed as inhibitors. 210 tested, 20% active. AID 2707;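 active = potency below 100 µM; inconclusive = dose-dependent response but potency above 100 µM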;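 also: band intensities scaled against SCH202676 control wells before curve fitting; potency is an IC50 for inhibitors of Sfp transfer activity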
# * = called active by the depositor; i = inactive; ? = inconclusive; / = no result given; ! = repeats disagree; [ ] = remark or other dose. The entries come from a sample that favours hits as a whole. Unless noted, calls follow the shape of the dose curve; as a rule, active = well fitted curve in the direction sought with a large enough effect; inconclusive = small, poorly fitted or top-dose-only effect, or another doubt; inactive = no such curve, though single readings can be large; an effect the other way counts as inactive or inconclusive.
SMILES,G9a block,Glioma ERSR ind,12-LOX inh,VDR inhibitor,Sfp inh,Sfp PPTase conf,others
CCOc1ccccc1CNC(=O)c1ccc(CS(=O)c2ccc(OC)cc2)o1 (stereo not drawn),/,/,-4%,/,/,/,
O=C(CSc1nnc(-c2ccc(S(=O)(=O)N3CCCCCC3)cc2)o1)c1ccc(F)cc1,/,/,-36%,/,/,/,
CCN(CC)c1ccc(NC(=O)COC(=O)CSc2ccc(Br)cc2C)cc1,8.9µM*,-4%,?,-5%,3.5µM*,?,Sfp gel assay=?
O=C(CN1C(=O)CC(c2ccco2)Sc2ccccc21)Nc1ccccc1F (stereo not drawn),?,-3%,?,79µM*,16µM*,21µM*,
CCC(=O)Nc1ccc(N2CCCCC2)cc1,-45%[12.7 µM],3%,-5%,-1%,-1%,/,
CCCc1ccc2oc(C(=O)N(C)CCn3ccnc3C)c(C)c2c1,16%,2%,?,6%,3%,/,
Cc1cc(F)ccc1NCc1ccccc1[N+](=O)[O-],28µM*,0%,-20%,-8%,2.8µM*,47µM*,Sfp gel assay=i
CCOC(=O)c1sc(N2N=C(C)/C(=C\c3ccc(OCC(=O)OC)cc3)C2=O)nc1C,-2%,6%,6%,?,-14%,/,
O=[N+]([O-])c1cccnc1N1CCCCC1,6%,-4%,0%,-18%,16%,/,
COC(=O)c1c(N2C(=O)CC(Sc3ccccc3C(=O)O)C2=O)sc2c1CCCC2 (stereo not drawn),1.4µM*,-3%,?,-4%,1.6µM*,33µM*,
COc1ccccc1N(C(=O)CCl)c1cn(C(C)=O)c2ccccc12,?,-13%,0%,6%,6%,/,
O=c1c2c3nc4ccccc4nc3n(Cc3ccccc3)c2ncn1Cc1ccco1,?,?,?,-13%,2.8µM*,5.9µM*,
COc1ccc(C(=O)NNC(=O)c2cccc(S(=O)(=O)N3CCOCC3)c2)cc1,/,1%,5%,10%,/,/,
O=C(CCC(=O)Nc1ccccc1)N/N=C/c1ccco1,19%[59 µM],-1%,8%,-20%,12%,/,
CCc1ccc2oc(-c3cc(NC(=O)C(C)C)ccc3O)nc2c1,/,/,11%,/,/,/,
COc1ccc(-c2csc(Nc3ccc(C)cn3)n2)cc1,20µM*,5%,-20%,-7%,6.3µM*,59µM*,Sfp gel assay=i
O=C(/C=C/c1ccncc1)c1ccc(NC(=O)c2ccccc2F)cc1,14µM*,-17%,/,32µM*,5.6µM*,53µM*,
OCc1ccc(-c2nn(Cc3ccccc3)c3ccccc23)o1,21µM*,1%,?,?,4.5µM*,15µM*,
c1csc(-c2nc3ccccc3s2)c1,20µM*,5%,?,-30%,35µM*,47µM*,Sfp gel assay=?
CN=c1nc(-c2ccccc2)n(-c2ccccc2)s1,1.1µM*!,-15%,?,50µM*,/,0.83µM*,
C#CCNC(=O)c1cc(-c2ccccc2)nc2ccccc12,/,/,-2%,/,/,/,
Cc1oc(-c2ccc(C(=O)NCCCN3CCOCC3)cc2)nc1CS(=O)(=O)c1ccccc1,/,/,0%,/,/,/,
NC(CO)C(=O)NNCc1ccc(O)c(O)c1O (stereo not drawn),1.4µM*,-4%,44%,45µM*!,6.3µM*!,11µM*,
CCCCNC(=O)c1cccc(I)c1,/,/,3%,/,/,/,
Cc1sc2ccn(C)c(=O)c2c1C(=O)NCc1ccc(OC(C)C)cc1,/,/,-2%,/,/,/,
SMILES,G9a block,Glioma ERSR ind,12-LOX inh,VDR inhibitor,Sfp inh,Sfp PPTase conf,others
CCc1nc(-c2c3n(c(=O)n(CC(=O)NCc4ccc(C)cc4)c2=O)CCCC3)no1,/,/,1%,/,/,/,
C[C@@H](NCCCc1cccc(C(F)(F)F)c1)c1cccc2ccccc12,?,-12%,8.9µM*!,2%,79µM*,24µM*,
O=C(CSc1ncc(-c2ccc(F)cc2)o1)Nc1ccc(O)cc1,/,/,-16%,/,/,/,
COC(=O)c1ccc(-c2noc(CN(C)CCC3CCCCO3)n2)cc1 (stereo not drawn),0.28µM*,-1%,-30%,1%,0.71µM*,8%,Sfp gel assay=i
Cc1ccc(C(C)NC(=O)Nc2cccc(Cl)c2)c(C)c1 (stereo not drawn),/,/,18%,/,/,/,
Cc1ccc(Cn2c(=S)[nH]c3ccc(N4CCOCC4)cc3c2=O)o1,?,0%,-29%,18µM*,2.5µM*,2.6µM*,
CCCCCCOc1ccc2c(C)c(CCC(C)C)c(=O)oc2c1,/,/,2%,/,/,/,
CC(C)C(c1nnnn1Cc1ccc(F)cc1)N1CCN(c2ccc(O)cc2)CC1 (stereo not drawn),13µM*,-4%,?,3%,16µM*,47µM*,
CC(C)(C)c1ccc(C(=O)CCCN2CCC(OC(c3ccccc3)c3ccccc3)CC2)cc1,3%[59 µM],1%,?,2%,50µM*,47µM*,Sfp gel assay=i
Cn1c(CSCc2ccc(Cl)cc2Cl)n[nH]c1=S,/,-5%,?,-9%,-19%,/,
COc1ccccc1NC(=O)c1ncoc1-c1ccc(OC)c(OC)c1,/,/,-9%,/,/,/,
CCN(CC)c1ccc(/C=N/NC(=O)C(O)(c2ccccc2)c2ccccc2)o1,28µM*,/,/,/,7.1µM*,12µM*,
NC(=O)Cn1c(=O)n(Cc2ccco2)c(=O)c2c3c(sc21)CCCCC3,20µM*,1%,?,89µM*,10µM*,19µM*,
OC(C#Cc1ccccn1)c1cccs1 (stereo not drawn),-114%[12.7 µM],-10%,458%,50µM*,18µM*,47µM*,Sfp gel assay=i
Cc1ccnc(NC(=S)N2CCN(c3cccc(C(F)(F)F)c3)CC2)c1,1µM*,16%,22µM*,-19%,2.5µM*,15µM*,
COCCN1C(=O)CC[C@]2(C(=O)NCc3ccccc3Cl)CCCC[C@@H]12,/,/,19%,/,/,/,
CCOc1cc(CNc2ccc(N(C)C)cc2)cc(Br)c1OCC(=O)NC(C)(C)C,5µM*,0%,0%,?,3.5µM*,?,Sfp gel assay=?
CN(C)C=Nc1ccccc1C1C=NNC1=O (stereo not drawn),40µM*,/,/,/,18µM*,9%,
Cc1cccc(C(CC(=O)Nc2ccc(-c3ccno3)cc2)n2cccc2)c1 (stereo not drawn),/,/,-22%,/,/,/,
O=C1NC(=S)SC1=Cc1ccccc1Cl,/,5%,?,?,/,/,
COC(=O)c1sc2ccccc2c1N,?,0%,35µM*,-28%,14µM*,47µM*,
Cc1ccccc1NC(=O)CSc1nnc(Cc2cccn2C)n1-c1ccc(F)cc1,?,-1%,2%,-11%,-25%,/,
Nc1nnc2c(n1)CCCC2,?,-6%,-22%,18%,45µM*,53µM*,Sfp gel assay=6.2µM*
